ChEMBL document CHEMBL1157539, “Thousands of chemical starting points for antimalarial lead identification” (Nature, 2010)

test system: Plasmodium falciparum; experiment: GSK_TCMDC: Inhibition of Plasmodium falciparum 3D7 in whole red blood cells, using parasite LDH activity as an index of growth. Test compounds present at 2uM; format: functional

Row | Structure (SMILES) | Inhibition
1 | CC[C@H]1CN2CC[C@@H]1C[C@H]2[C@H](O)c1cc(-c2cccnc2)nc2ccc(OC)cc12.Cl | 99%
2 | Cc1[nH]c2cc(F)ccc2c1C1=CCN(CCCCC2(C)C(=O)Nc3c(F)cccc32)CC1 (stereo not given) | 96%
3 | CCCCCc1cc(O)c2c3c(c(=O)oc2c1)CN(C)CC3 | 100%
4 | Oc1ccccc1CNCC(O)c1cc(C(F)(F)F)cc(C(F)(F)F)c1 (stereo not given) | 99%
5 | CN(c1ccnc(Nc2ccc(CS(C)(=O)=O)cc2)n1)C1CCN(Cc2ccccc2)CC1 | 83%
6 | Cl.Cl.c1ccc2c(NCCCCCCNc3c4ccccc4nc4ccccc34)c3ccccc3nc2c1 | 99%
7 | CCCCCC(C)C(C)c1cc(O)c2c(c1)OC(C)(C)c1cnccc1-2.Cl (stereo not given) | 94%
8 | O=C(O)c1ccc2nc(-c3ccc(-c4ccccc4)cc3)n(C3CCN(Cc4ccc(-c5ncc[nH]5)cc4)CC3)c2c1 | 91%
9 | Cc1cc(N(C)C2CCN(C)CC2)nc(Nc2ccc(Br)cc2)n1 | 100%
10 | COCCNCc1ccc(-c2ccc(CN(C(=O)Nc3ccccc3)C3CCN(Cc4ccccc4)CC3)cc2)cc1.O=C(O)C(F)(F)F | 98%
11 | O=C(/C=C/c1ccc(Cl)c(Cl)c1)N1CCC(CN2C3CCC2CC(c2c[nH]c4ccccc24)C3)CC1 (stereo not given) | 100%
12 | CC(=O)Nc1ccc(OCCN(CC(C)C)c2ccc(C#N)c(C(F)(F)F)c2)c(Cl)c1 | 94%
13 | CC[C@H]1CN2CC[C@H]1C[C@H]2[C@H](O)c1cc(-c2ccccc2F)nc2ccc(OC)cc12.Cl | 99%
14 | O=C(/C=C/c1cc(F)cc(C(F)(F)F)c1)N1CCC(CN2CCC(c3c[nH]c4ccccc34)CC2)CC1 | 100%
15 | S=C(Nc1ccccc1Cl)NC1CCC(CN2CCC(c3c[nH]c4ccccc34)CC2)CC1 (stereo not given) | 90%
16 | CS(=O)(=O)Nc1ccc2[nH]cc(C3CCN(CC4CCN(C(=O)/C=C/c5ccc(Cl)c(Cl)c5)CC4)CC3)c2c1 | 100%
17 | CCCc1c(C(=O)NC2CCC(CN3CCC(c4c[nH]c5ccccc45)CC3)CC2)cnn1-c1ccccc1 (stereo not given) | 92%
18 | CC[C@H]1CN2CC[C@H]1C[C@H]2[C@@H](O)c1cc(OCCCN(C)C)nc2ccc(OC)cc12 | 99%

Row | Structure (SMILES) | Inhibition
19 | O=c1c2ccccc2nc(/C=C/c2ccc([N+](=O)[O-])cc2)n1-c1ccccn1 | 98%
20 | CC[C@H]1CN2CC[C@@H]1C[C@H]2[C@H](O)c1cc(N2CCC(c3ccccc3)CC2)nc2ccc(OC)cc12 | 99%
21 | S=C(NCC1CCCCC1)NC1CCC(CN2CCC(c3c[nH]c4ccccc34)CC2)CC1 (stereo not given) | 88%
22 | O=C(NCc1ccc(S(=O)(=O)N2CCC(CN3CCC(c4c[nH]c5ccccc45)CC3)CC2)s1)c1ccccc1 | 92%
23 | O=C(c1cc(C(=O)NCc2ccc(Cl)cc2)c(=O)n(Cc2ccc(Cl)cc2)c1)c1cc(Cl)ccc1O | 80%
24 | CN(c1cc(NC(=O)c2ccccc2)ccn1)C1CCN(Cc2cccc(F)c2)CC1.O=C(O)C(F)(F)F | 92%
25 | Cc1[nH]c2ccccc2c1C1=CCN(CCCCC23CCCc4cccc(c42)NC3=O)CC1 (stereo not given) | 95%
26 | Oc1ccc(CN2CCN(CCOC(c3ccccc3)c3ccccc3)CC2)cc1Cl | 98%
27 | O=C(NC1CCC(CN2CCC(c3c[nH]c4ccccc34)CC2)CC1)c1cn(Cc2ccccc2)c2ccccc12 (stereo not given) | 91%
28 | O=C(Nc1ccc(Oc2ccccc2)cc1)N1CCC(CN2CCC(c3c[nH]c4ccccc34)CC2)CC1 | 100%
29 | C/C=C1/CN2CC[C@H]1C[C@H]2[C@H](O)c1ccnc2ccc(OC)cc12 | 99%
30 | CCCCCCc1cc(O)c2c3c(c(=O)oc2c1)CCN(C)C3 | 99%
31 | CC(C)CN1CCC(N(C)c2cc(NC(=O)c3cccc(F)c3)ccn2)CC1.O=C(O)C(F)(F)F | 97%
32 | CNC(=O)c1ccc2[nH]cc(C3CCN(CC4CCC(NC(=O)/C=C/c5ccc(Cl)c(Cl)c5)CC4)CC3)c2c1 (stereo not given) | 100%
33 | CNC(=O)c1ccc2[nH]cc(C3CCN(CC4CCC(NC(=O)/C=C/c5ccccc5Cl)CC4)CC3)c2c1 (stereo not given) | 100%
34 | CC(Cc1ccc(-c2nc3ccccc3[nH]2)cc1)NCC(O)c1cccc(C(F)(F)F)c1 (stereo not given) | 97%
35 | CC[C@H]1CN2CC[C@H]1C[C@H]2[C@H](O)c1cc(/C=C/c2ccccc2)nc2ccc(OC)cc12 | 99%
